Test results: PubChem BioAssay (EPA / NIEHS)
Inconclusive results are not listed. Calls of active or inactive are those of the source. Rule for the calls, unless noted: active = hit-call score of the fitted dose curve at least 0.9, where 1 is the maximum; inactive = score below 0.9.

Legend:
[1] = CCTE_Mundy_HCI_Cortical_Synap_Neur_Matur_NeuriteSpotCountPerNeuriteLength: CCTE's Synaptogenesis and Neurite Maturation Assay in rat cortical cells for Neurite Spot Count per Neurite Length, Mundy Lab (AID 2284210)
Outline: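 Rat primary cortical cultures, AraC added at DIV 5 to suppress glia; chemical exposure from DIV 7 to DIV 12. Fixed cells stained for MAP2 and synaptophysin plus Hoechst; synaptophysin puncta per neurite length quantified by high-content imaging, relative to DMSO.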

[2] = CCTE_Mundy_HCI_Cortical_Synap_Neur_Matur_BPCount: CCTE's Synaptogenesis and Neurite Maturation Assay in rat cortical cells for Branch Point Count, Mundy Lab (AID 2284211)
Outline: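 Rat primary cortical cultures, AraC added DIV 5; chemicals dosed DIV 7 through DIV 12. Fixed cells stained for MAP2, synaptophysin and Hoechst; neurite branch points counted by automated high-content imaging, fitted relative to DMSO.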

[3] = CCTE_Mundy_HCI_Cortical_NOG_NeuriteCount: CCTE's Neurite Outgrowth Assay in rat cortical cells for Neurite Count, Mundy Lab (AID 2284212);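 note: cells fixed about two days after chemical exposure began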
Outline: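 Neurite number per cell from high-content imaging of betaIII-tubulin immunostaining, with Hoechst nuclear counterstain.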

[4] = CCTE_Mundy_HCI_Cortical_Synap_Neur_Matur_NeuriteLength: CCTE's Synaptogenesis and Neurite Maturation Assay in rat cortical cells for Neurite Length, Mundy Lab (AID 2284214)
Outline: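 Rat primary cortical cultures, AraC added DIV 5, dosed DIV 7 through DIV 12 […]. Fixed, MAP2/synaptophysin immunostained with Hoechst; neurite length by high-content imaging, fitted in positive direction versus DMSO.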

[5] = CCTE_Mundy_HCI_Cortical_Synap_Neur_Matur_NeuriteSpotCountPerNeuron: CCTE's Synaptogenesis and Neurite Maturation Assay in rat cortical cells for Neurite Spot Count per Neuron Count, Mundy Lab (AID 2284215)
Outline: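 Developing rat cortical neurons, with glia suppressed by AraC, are exposed to chemicals from DIV 7 to DIV 12. Automated fluorescence imaging of MAP2-labelled neurites and synaptophysin puncta yields a count per neuron, normalised against DMSO wells.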

[6] = CCTE_Mundy_HCI_Cortical_Synap_Neur_Matur_SynapseCount: CCTE's Synaptogenesis and Neurite Maturation Assay in rat cortical cells for Synapse Count, Mundy Lab (AID 2284218)
Outline: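 Rat primary cortical cultures, AraC at DIV 5, chemical dosing DIV 7 to DIV 12 (288.33 h). Fixed cells stained for MAP2, synaptophysin and Hoechst; synapses per neuron counted by high-content imaging, loss of signal versus DMSO.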

[7] = CCTE_Mundy_HCI_Cortical_Synap_Neur_Matur_NeuriteCount: CCTE's Synaptogenesis and Neurite Maturation Assay in rat cortical cells for Neurite Count, Mundy Lab (AID 2284222);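 note: exposure from day 7 to day 12 in vitro with readout at day 12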
Outline: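 Rat primary cortical cells; AraC added at DIV 5, chemicals dosed with media change at DIV 7 through DIV 12. MAP2/synaptophysin/Hoechst immunostaining, high-content imaging of neurite number; fitted relative to DMSO.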

[8] = CCTE_Mundy_HCI_Cortical_Synap_Neur_Matur_CellBodySpotCount: CCTE's Synaptogenesis and Neurite Maturation Assay in rat cortical cells for Cell Body Spot Count, Mundy Lab (AID 2284223)
Outline: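 Chemicals were applied to AraC-treated rat primary cortical cells at DIV 7 and measured at DIV 12. Fixed cells were labelled for MAP2, synaptophysin and nuclei, and high-content imaging gave cell body synaptophysin spot counts per neuron relative to DMSO.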

[9] = UKN2_HCS_IMR90_cell_viability: Viability Assessment in the University of Konstanz (UKN) Leist Lab Neural Crest Cell Migration Assay in human induced IMR90 Pluripotent Stem Cells (UKN2) (AID 2284233);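 note: viability of neural crest cells differentiated from IMR90 iPSC measured by calcein-AM fluorescence imaging; cells exposed to compound for 24 h after a 24 h migration phase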
Outline: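 Neural crest cells derived from IMR90 iPSC migrate into a stopper-free zone for 24 h in EGF/FGF medium, then are exposed to compound for 24 h. Viability assessed by calcein-AM and Hoechst staining with high-content imaging, fitted bidirectionally versus DMSO.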

[10] = CCTE_Mundy_HCI_Cortical_NOG_NeuronCount: CCTE's Neurite Outgrowth Assay in rat cortical cells for Neuron Count, Mundy Lab (AID 2284236; active = hit-call score of the fitted dose curve at least 0.9, where 1 is the maximum;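 note: neurons counted by imaging betaIII-tubulin and Hoechst stained cortical cells; cells exposed to compound for about 48 hours before fixation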)
Outline: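 Read-out: neuron number by high-content imaging of betaIII-tubulin (Alexa Fluor-488) and Hoechst-labelled rat primary cortical cells.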

[11] = CCTE_Mundy_HCI_Cortical_NOG_BPCount: CCTE's Neurite Outgrowth Assay in rat cortical cells for Branch Point Count, Mundy Lab (AID 2284237)
Outline: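 Measured 50.33 h after dosing, this morphology endpoint uses rat primary cortical cultures labelled for betaIII-tubulin. Branch points are quantified by high-content imaging, with DMSO as negative control and baseline.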

[12] = CCTE_Mundy_HCI_hNP1_Casp3_7: CCTE's Caspase-Glo 3/7 Assay in human neuroprogenitor cells for Apoptosis, Mundy Lab (AID 2284240)
Outline: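 Luminescent caspase-3/7 readout, 26.5 h post-dose, in human neural progenitor cells from WA09 embryonic stem cells. Cells grew 40–44 h at 37 °C, 5% CO2 before chemical addition. Activity analysed as signal increase over DMSO baseline.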

[13] = CCTE_Mundy_HCI_Cortical_Synap_Neur_Matur_NeuronCount: CCTE's Synaptogenesis and Neurite Maturation Assay in rat cortical cells for Neuron Count, Mundy Lab (AID 2284242; active = hit-call score of the fitted dose curve at least 0.9, where 1 is the maximum)
Outline: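 Rat primary cortical cells, AraC added at DIV 5, dosed with media change from DIV 7 to DIV 12. Fixed, Hoechst-stained and immunolabelled for MAP2 and synaptophysin; neuron number counted by high-content imaging, loss fitted versus DMSO.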

[14] = IUF_NPC2c_oligodendrocyte_migration_120hr: Leibniz Research Institute for Environmental Medicine (IUF) 120-hour Neural Progenitor Cell Migration Assay for Oligodendrocyte Migration (NPC2c) (AID 2284297);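 note: O4-positive oligodendrocyte migration distance divided by radial glia migration distance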
Outline: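 Using fetal brain neural progenitor spheres differentiating in N2 medium at 37C, compounds were present for 120 h. Oligodendrocyte migration distance, normalized to radial glia migration, was measured from imaged O4 staining.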

[15] = IUF_NPC2a_radial_glia_migration_120hr: Leibniz Research Institute for Environmental Medicine (IUF) 120-hour Neural Progenitor Cell Migration Assay for Radial Glia Migration (NPC2a) (AID 2284298)
Outline: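 Exposure of 0.3 mm primary hNPC spheres runs day 0 to 120 h with a half-volume medium change at day 3. Fixed cells get Hoechst staining; high-content analysis of nuclear positions yields radial glia migration distance per well, compared against DMSO controls.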

[16] = IUF_NPC2a_radial_glia_migration_72hr: Leibniz Research Institute for Environmental Medicine (IUF) 72-hour Neural Progenitor Cell Migration Assay for Radial Glia Migration (NPC2a) (AID 2284299)
Outline: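 Human fetal neural progenitor spheres (0.3 mm) plated on poly-D-lysine/laminin in N2 differentiation medium and exposed from day 0 at 7 concentrations; radial glia migration distance from sphere edge measured at 72 h on brightfield images, mean of four directions, vs DMSO.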

[17] = IUF_NPC2b_neuronal_migration_120hr: Leibniz Research Institute for Environmental Medicine (IUF) 120-hour Neural Progenitor Cell Migration Assay for Neuron Migration (NPC2b) (AID 2284300)
Outline: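 Fetal human NPC spheres migrate on PDL/laminin during 120 h compound treatment; neuronal migration distance, glia-normalized, scored versus DMSO control.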

[18] = IUF_NPC3_neuronal_differentiation_120hr: Leibniz Research Institute for Environmental Medicine (IUF) 120-hour Neuronal Differentiation Assay (NPC3) (AID 2284301)
Outline: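 Human fetal (GW 16-19) neural progenitor spheres (0.3 mm) plated on poly-D-lysine/laminin in N2 differentiation medium, exposed 120 h at 37C with half-medium renewal day 3; 7 concentrations. TUBB3+ cells as % of Hoechst nuclei, CNN-identified; DMSO baseline.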

[19] = IUF_NPC2-5_cytotoxicity_72hr: Cytotoxicity Assessment at 72 hours in the Leibniz Research Institute for Environmental Medicine (IUF) Neural Progenitor Cell Migration and Differentiation Assay for Cytotoxicity (NPC2-5) (AID 2284306; active = hit-call score of the fitted dose curve at least 0.9, where 1 is the maximum;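 note: LDH release into supernatant measured by resorufin fluorescence marking membrane damage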)
Outline: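 Human fetal primary neural progenitor spheres (0.3 mm) plated on poly-D-lysine/laminin in N2 differentiation medium, exposed from day 0 at 37C. LDH-dependent resazurin-to-resorufin fluorescence in supernatant at 72 h; 7 concentrations, DMSO at most 0.1%.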

[20] = IUF_NPC2-5_cell_number_120hr: Cell Number Assessment at 120 hours in the Leibniz Research Institute for Environmental Medicine (IUF) Neural Progenitor Cell Migration and Differentiation Assay (NPC2-5) (AID 2284308);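 note: count of Hoechst-stained nuclei in migration zone around plated human neural progenitor spheres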
Outline: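 Seven-point serial dilutions plus solvent control were applied to plated 0.3 mm hNPC spheres at differentiation start, with medium half-replaced at day 3. Nuclei positive for Hoechst in the migration zone were enumerated at 120 h.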

[21] = IUF_NPC2-5_viability_120hr: Viability Assessment at 120 hours in the Leibniz Research Institute for Environmental Medicine (IUF) Neural Progenitor Cell Migration and Differentiation Assay (NPC2-5) (AID 2284312)
Outline: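 Human fetal neural progenitor spheres (0.3 mm) plated on poly-D-lysine/laminin in N2 differentiation medium, exposed 120 h with half-medium refresh at day 3. Viability by alamar blue resazurin fluorescence; 7 concentrations, DMSO max 0.1%.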

Measured: outcome

CCc1ccccc1
inactive: [1] | [2] | [3] | [4] | [5] | [6] | [7] | [8] | [9] | [10] | [11] | [12] | [13] | [14] | [15] | [16] | [17] | [18] | [19] | [20] | [21]
